According to ChEMBL document CHEMBL3988442, “University of Dundee, Small-Polar-MMV Screening Library” (2021):
Hit rate of the full screen: of about 48,000 compounds, about 13,000 (27%) showed an effect of 50% or more. This is one part of the list.

system: Wolbachia pipientis; test: Anti-Wolbachia Cell-Based Screen; format: functional; parameters: scale not given: in the data most compounds retested in dose-response had high values; conditions: 5 µM

| Compound | Percent Effect [%] |
| --- | --- |
| CN(C)C(C(=O)N1CCN(CCn2cccc2)CC1)c1cccc(F)c1 (stereo not given) | -3.926 |
| COC[C@]1(O)CCN(C(=O)c2ccc(CN(C)C)o2)CC1(C)C | -8.345 |
| C[S+]([O-])c1nncn1CC(=O)c1ccc(OC(F)F)cc1 (stereo not given) | -3.882 |
| CNC(=O)COc1cccc(CNC(=O)c2c(C)noc2C)c1 | 3.18 |
| CC(C)(C)CC(=O)NCC(=O)NS(=O)(=O)c1cccnc1 | -1.885 |
| CCOc1cc(CNC(=O)NCc2nc(C)c(C)s2)ccn1 | -14.7 |
| O=C(NCCc1nccs1)C1CCCN(Cc2ccco2)C1 (stereo not given) | -29.34 |
| Cc1ccc(C)c2c(O)cc(CN3CCC(=O)NCC3C)nc12 (stereo not given) | -0.2793 |
| Cc1cc2c(=O)n(CC(=O)N3CCn4cccc4C3C(C)C)cnc2s1 (stereo not given) | 139.9 |
| Cc1cccc(NCc2ncc(C(C)(C)C)o2)c1 | -14.59 |
| Cc1ccc(N2C[C@H]3CCC[C@@H](CN4CCOCC4)[C@H]3C2)nn1.O=C(O)C(F)(F)F | 7.309 |
| Cc1cc(=O)[nH]c(-c2cccc(CN3CCCN4CCCC4C3)c2)n1 (stereo not given) | -8.166 |
| CC(C)COC(C)C(=O)NCc1ccccc1 (stereo not given) | 129.5 |
| Cc1cnc(C(=O)N2CCc3ncnc(C)c3CC2)cn1 | -11.83 |
| COCC1CN(C(=O)c2ccoc2)Cc2cnn(CC3CCOCC3)c21.O=C(O)C(F)(F)F (stereo not given) | 114.4 |
| COCCC(=O)N1CCC2(CN(Cc3cccc(F)c3)C2)C1 | -10.24 |
| COc1ccc(OC)c(CN(Cc2ccco2)Cc2[nH]cnc2C)c1.O=C(O)CC(O)(CC(=O)O)C(=O)O | 125 |
| Cc1ccc2cc(CN(C)Cc3ncc[nH]3)c(=O)[nH]c2c1 | -0.6566 |
| CCCc1nccn1-c1cccc(C(C)O)c1 (stereo not given) | 0.8056 |
| Cc1cc(C[C@@H]2COC[C@@H]2NC(=O)CN2CCCC2)on1 | -5.725 |
| CC(C)(C)CC(=O)NCC(=O)NCC(O)c1ccc2ccccc2c1 (stereo not given) | 2.35 |
| Cc1nc(C)n(CC2CCCN2c2ncnc3sccc23)n1 (stereo not given) | 103.4 |
| O=C(CCn1ccccc1=O)Nc1ccc(F)c(Cl)c1 | 4.502 |
| COc1ccccc1OC1(C(=O)O)CCN(c2nccnc2OC)CC1 | -49.7 |
| Cc1oc(CNC(=O)Cc2ccc3ccccc3c2)cc1C(=O)O | -0.3002 |

| Compound | Percent Effect [%] |
| --- | --- |
| CCn1c(C(=O)N2CCN(CC[S+](C)[O-])CC2)cc2ccccc21 (stereo not given) | 101.9 |
| CN(Cc1nc(C(C)(C)C)no1)C1CCS(=O)(=O)C1 (stereo not given) | -19.08 |
| Cl.NCC1CCCCN1C(=O)Cc1ccc(F)c(F)c1 (stereo not given) | -20.4 |
| CN1CCOC(C(=O)Nc2ccc3[nH]nnc3c2)C1 (stereo not given) | 3.877 |
| CN(C)C(=O)c1ccccc1NCCCOc1cccc(C#N)c1 | -15.07 |
| Cc1cc2nc(C(C)C)cc(NCCc3cccn3C)n2n1 | 113.2 |
| CC(C)c1noc(-c2ccc(N(C)C3CCOCC3)nc2)n1 | 4.725 |
| CN1CC(=O)N(c2cnn(C)c2)CC12CCN(Cc1nccn1C)C2.O=C(O)C(F)(F)F.O=C(O)C(F)(F)F (stereo not given) | -9.756 |
| CC1(C)CC(N2Cc3nc(N4CCOCC4)ncc3C2=O)CC(C)(C)N1 | 10.47 |
| CCc1noc(CN2CCN(C(=O)c3ccccc3F)CC2)n1 | 117.4 |
| Cc1cc2cc(C(=O)N[C@@H]3CC[C@@H](N4CCOCC4)[C@@H]3O)ccc2o1 | -19.97 |
| Cc1ccc(C(CNC(=O)c2c(C)noc2C(C)C)N(C)C)cc1 (stereo not given) | 95.03 |
| O=C(C1CCCN1S(=O)(=O)C1CCCC1)N1CCSCC1 (stereo not given) | -23.1 |
| Cc1noc(C)c1C(=O)NCCN1CCN(c2ccccc2)CC1 | 7.051 |
| Cc1cc(C(=O)N(Cc2c(C)nn(C)c2C)C(C)C)nc(C)n1 | 12.98 |
| CCN(CC)C(=O)CN1CCC(c2nc(C)c3c(n2)N(C)CCC3)CC1 | 126.4 |
| Cc1ncsc1C(=O)N1CCC(c2ccc3c(NC(C)C)n[nH]c3n2)C1 (stereo not given) | 170.9 |
| Cc1cncc(C(=O)N2CCCCC2c2nc(C)cs2)c1 (stereo not given) | 6.279 |
| C=C(C)COc1ccccc1C(=O)N1CCC(C(=O)NCC)C1 (stereo not given) | 83.75 |
| O=C(NCCN1CCc2ccccc21)c1cc(-c2ccc(O)cc2)n[nH]1 | -2.452 |
| Cn1cc(CN2C[C@@H]3CN(Cc4ccoc4)CCO[C@@H]3C2)cn1.O=C(O)C(F)(F)F.O=C(O)C(F)(F)F | 1.152 |
| Fc1ccc(CNCCn2cccn2)cc1F | -6.914 |
| CC(=O)N1CCCN(C(=O)NCc2ccc(-c3ccn[nH]3)cc2)CC1 | 101.6 |
| CN(C)Cc1ccnc(C2CCCN2Cc2cccc(F)c2F)n1 (stereo not given) | 111 |
| CCCn1ncc(C(=O)NC(C)c2c(C)nn(CC)c2C)c1C (stereo not given) | 101.8 |

| Compound | Percent Effect [%] |
| --- | --- |
| O=C(O)C(F)(F)F.O=C(c1cccnc1)N1CCOC2(COCCN(c3cncnc3)C2)C1 (stereo not given) | -2.912 |
| COc1cccc(OC)c1-c1ccnc2cc(CC(=O)N(C)C)nn12 | 89.81 |
| COc1ccc(F)c(CN2CCC3(CCC(=O)N(CC(N)=O)C3)CC2)c1 | 10.55 |
| Nc1cc(-c2cccc3ccnn23)ccn1 | -7.377 |
| Cc1ccnc(OC[C@]23COC[C@H]2CN(C(=O)c2ncccn2)C3)n1 | 94.44 |
| NC(=O)c1ccc(OCC(=O)N2CCCC(n3cccn3)C2)cc1 (stereo not given) | -3.222 |
| COc1ccc(Cn2ccnc2)cc1F | 137.9 |
| c1cc(CN2CCC(n3cc(CN4CCCC4)nn3)CC2)cs1 | 0.307 |
| Cc1nccn1Cc1nnc(C2CCCN(Cc3cccnc3)C2)n1C (stereo not given) | -3.702 |
| CC(C)(C)C(NC(=O)CCCS(C)(=O)=O)c1ccc(F)cc1F (stereo not given) | 6.458 |
| Cc1cc(=O)[nH]c(NCCNC(=O)c2ccccc2N2CCCC2)n1 | 13.63 |
| CCC(CNC(=O)c1ccccc1OC)N1CCc2ccccc2C1 (stereo not given) | 13.81 |
| CN(C)S(=O)(=O)CCCOc1cccc(-n2ccnc2)c1 | -3.335 |
| CCCn1ncnc1C(C)NC(=O)C1CCN(C(=O)C2CC2)CC1 (stereo not given) | -8.242 |
| COc1cccc2c1N(S(=O)(=O)c1cc(C(=O)O)cs1)CCC2 | -3.989 |
| I.c1ccc(OCCNC2=NCCCN2)cc1 | 111 |
| Cc1nccc(-c2cccc(NCC(=O)N3CCNC3=O)c2)n1 | 6.599 |
| COCCNC(=O)C[C@@H]1COC[C@H]2CN(C(=O)c3cnccn3)C[C@@H]12 | -3.747 |
| N#CCC(=O)NCc1nnc2n1CCN(Cc1ccsc1)C2 | -8.086 |
| CN(C)CCN1C[C@@H]2OCCN(Cc3cnn(C)c3)[C@@H]2C1 | -15.62 |
| CC(=O)c1cccc(OCCCC(=O)N(C)Cc2cnc(C)s2)c1 | -4.275 |
| O=C(c1ncncc1Cl)N1CCC2(CCCC2)CC1 | -11.62 |
| CC(CC#N)N1CCN(C(=O)OC(C)(C)C)CC1 (stereo not given) | -8.127 |
| CC(C)N(C)C(=O)CN1C(=O)OC[C@@H]1c1ccccc1 | -15.23 |
| O=C(Nc1ccccc1)C1CCN(C(=O)COc2ccccc2F)CC1 | 17.88 |

| Compound | Percent Effect [%] |
| --- | --- |
| Cc1ccc(-c2nc(CN3CCC(N4CCNC4=O)CC3)co2)cc1 | 99.39 |
| CC(C)c1cc(NCC2(Cn3cccn3)CC2)n2nccc2n1 | -2.27 |
| CCN(Cc1ccc2c(c1)OCCO2)C(=O)NC(C)Cn1ccnc1 (stereo not given) | 1.976 |
| CC(c1nc(C2CC2)no1)N(C)Cc1ccc(Cl)cc1 (stereo not given) | -4.386 |
| Cc1[nH]c2ccc(C#N)cc2c1CCNc1ncnc2c1CCNCC2 | 9.456 |
| COCCOc1ccnc(-c2noc([C@@H]3CCCN3CC(C)C)n2)c1 | -7.911 |
| Cc1nn(C)c(C)c1-c1ccnc(N(C)Cc2noc(C(C)C)n2)n1 | -9.96 |
| CN1CCN(Cc2cccnc2)C(=O)C12CCN(CC1CCOC1)CC2.O=C(O)C(F)(F)F.O=C(O)C(F)(F)F.O=C(O)C(F)(F)F (stereo not given) | -19.27 |
| OC(CN(Cc1ccccc1)Cc1ccon1)c1cccs1 (stereo not given) | -5.25 |
| Cc1cc(C)nc(C2CCCN2C(=O)c2cnccn2)n1 (stereo not given) | 104.9 |
| CC(NCC(=O)NCC(=O)Nc1ccc(F)cc1)c1cccs1 (stereo not given) | 91.77 |
| Cc1cnn(CCNCc2ccccc2Oc2cccnc2)c1 | 8.919 |
| O=C(Cn1cc(I)cn1)N1CCc2ccccc2C1 | 13.89 |
| CCOc1ccnc(N2CCN(C(=O)c3cccc(C#N)c3)CC2)n1 | 3.478 |
| CN1CCCC1CNC(=O)CCCOc1ccc(F)cc1 (stereo not given) | -3.981 |
| CC(CNS(C)(=O)=O)Oc1cccc(Cl)c1 (stereo not given) | -10.77 |
| Cc1cccc(=O)n1CCCNc1ncnc2c1CCNCC2 | -13.78 |
| COCCn1ccnc1C1CCCN(C(=O)c2cc(F)cc(F)c2)C1 (stereo not given) | 83.8 |
| Cc1nnc(CN2CCCC(CCc3ccccc3C(F)(F)F)C2)o1 (stereo not given) | 7.283 |
| O=S1(=O)CCC(S(=O)(=O)c2cccc(S(=O)(=O)N3CCCCCC3)c2)C1 (stereo not given) | 99.56 |
| COCc1cc(N2CCN(c3ccc(Cl)cn3)CC2)n2nccc2n1 | -13.5 |
| CC(O)CNC(=O)NCCCN1CCN(c2ncccn2)CC1 (stereo not given) | -2.851 |
| CCN1CCn2c(C)cnc2C12CCN(C(=O)C(C)C)CC2.O=C(O)C(F)(F)F.O=C(O)C(F)(F)F | 108.7 |
| CCN(CC1CCOC1)C(=O)CCc1nc(C(C)(C)C)no1 (stereo not given) | -1.689 |
| Cc1ccc(F)cc1S(=O)(=O)Nc1ccc2c(C(=O)O)c[nH]c2c1 | 88.84 |
